Assay results published in PubChem BioAssay (NCI).
About 83,000 compounds went through this panel and 20% of them were active in at least one assay; those are over-represented in the sample as a whole.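 Testing used 96-well plates and a 48-hour single-concentration exposure. Example: -40 means 40% of the starting cells died.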 Values without a mark were called inactive. Active and inactive are the calls of the source. The calls were made as follows: active = growth percent below 10; inactive = the rest.

Assays:
Assay in all cases: NCI-60 one-dose screen, 48 h (100 = growth as untreated, 0 = no growth, -100 = all killed)
Settings in all cases: 10 µM
NCI-H23 lung = test system: NCI-H23 lung
NCI-H226 lung = test system: NCI-H226 lung
NCI-H322M lung = test system: NCI-H322M lung
HOP-62 NSCLC = test system: HOP-62 NSCLC
NCI-H460 lung = test system: NCI-H460 lung
HOP-92 NSCLC = test system: HOP-92 NSCLC
NCI-H522 lung = test system: NCI-H522 lung
A549/ATCC NSCLC = test system: A549/ATCC NSCLC
786-0 renal = test system: 786-0 renal
COLO 205 colon = test system: COLO 205 colon
DU-145 prostate = test system: DU-145 prostate
K-562 leukemia = test system: K-562 leukemia
MALME-3M melanoma = test system: MALME-3M melanoma
RXF 393 renal = test system: RXF 393 renal
SF-268 CNS = test system: SF-268 CNS
SF-295 CNS = test system: SF-295 CNS
SF-539 CNS = test system: SF-539 CNS
UACC-257 melanoma = test system: UACC-257 melanoma
M14 melanoma = test system: M14 melanoma
MDA-MB-231 breast = test system: MDA-MB-231 breast

Compound | growth (NCI-H23 lung) | growth (NCI-H226 lung) | growth (NCI-H322M lung) | growth (HOP-62 NSCLC) | growth (NCI-H460 lung) | growth (HOP-92 NSCLC) | growth (NCI-H522 lung) | growth (A549/ATCC NSCLC) | growth (786-0 renal) | growth (COLO 205 colon) | growth (DU-145 prostate) | growth (K-562 leukemia) | growth (MALME-3M melanoma) | growth (RXF 393 renal) | growth (SF-268 CNS) | growth (SF-295 CNS) | growth (SF-539 CNS) | growth (UACC-257 melanoma) | growth (M14 melanoma) | growth (MDA-MB-231 breast)
S=c1nc(-c2ccccc2)cc(-c2cc3ccccc3nc2Cl)[nH]1 | 78.5% | 76.8% | 98.5% | 72.7% | 90.4% | 75.9% | 57.8% | 86.1% | 90.5% | 96.3% | 90.5% | 14.2% | 66.4% | 91.2% | 70.5% | 55.8% | 72.3% | 81.6% | 36.7% | 
O=C1Nc2cc(Cl)ccc2/C1=C/c1ccc(OCc2ccc(Br)cc2F)cc1 | -68.8% (active) | -70.6% (active) | 5.43% (active) | -79.7% (active) | -81.5% (active) | -43.4% (active) | -52.5% (active) | -75.2% (active) | -88.7% (active) | -43% (active) | -17.5% (active) | 9.64% (active) | -69.5% (active) | -77.4% (active) | -25.9% (active) | -94.9% (active) | -92% (active) | -22.6% (active) | -45.1% (active) | 
CCCCSc1nc(Nc2ccc(/C(C)=N/NC(N)=S)cc2)c(C#N)c(-c2ccc(OC)cc2)n1 | 31.4% | -6.28% (active) | 74.8% | 54.4% | 46.5% | -4.59% (active) | 85.7% | 47.4% | -71.5% (active) | 125% | 61.5% | 78.2% | -39.6% (active) |  | 56.6% | 69.7% | -55.4% (active) | 74.9% | 39.3% | -11.4% (active)
O=C1Nc2cc(Cl)ccc2/C1=C/c1cccc(OCc2ccc(Br)cc2F)c1 | 28.5% | 37.4% | 54% | 11.1% | 0.927% (active) | 6.98% (active) | -2.73% (active) | 29.7% | 17.9% | 3.13% (active) | 4.44% (active) | 1.92% (active) | 33.8% | -15.1% (active) | 9.99% (active) | 5.06% (active) | -6.14% (active) | 45.9% | -32.6% (active) | 
O=C(CNc1nc(-c2ccccc2)cs1)Nc1ccc([N+](=O)[O-])cc1Cl | 0.556% (active) | 31.5% | 60.3% | 42.4% | 51.6% | 29% | -19.1% (active) | 44.1% | 38.1% | 60.7% | 54.8% | 12.2% | 24% |  | 29.6% | 34.2% | 2.17% (active) | 58.5% | 34.4% | 10.8%
O=C(/C=C/Nc1ccccc1)c1ccc2c(c1)Nc1ccccc1S2 | 70% | 43.5% | 75.7% | 53.5% | 62.5% | 98.7% | 61.4% | 87.7% | 87.2% | 100% | 84.3% | 90.6% | 71.5% |  | 81.2% | 78.1% | 59.9% | 96.7% | 93.8% | 69.2%
Cc1ccc(S(=O)(=O)c2nc(-c3ccccc3)oc2S(=O)(=O)CC(=O)N2CCCC2)cc1 | -77.9% (active) | 56.3% | 73.6% | 78.3% | 26.4% | -85.6% (active) | -96.3% (active) | 63.4% | -57.3% (active) | -93.2% (active) | -98.5% (active) |  | -94.9% (active) | -93.8% (active) | -0.601% (active) | 70.3% | -100% (active) | -92.2% (active) | -48.3% (active) | -94.8% (active)
O=C(NCCCCC(c1ccc(F)cc1)c1ccc(F)cc1)NCCCc1cccnc1 | 24% | 41.2% | 64.8% | 56.2% | 28.8% | 19.4% | 16.8% | 27.2% | 47.7% | -12.1% (active) | 22% |  | -13% (active) | 30.8% | 52.4% | 18.5% | 0.987% (active) | 25.8% | -20.2% (active) | 44.8%
